Some structures have more than one record in an assay (separate samples or runs), and their calls can disagree. Active and inactive are the calls of the source. Rule for the calls: active = hit-call score of the fitted dose curve at least 0.9, where 1 is the maximum; inactive = score below 0.9.

By AC50 is commonly meant the concentration giving half of the maximal activity seen.

Read-out in this assay: Macrophage colony-stimulating factor (MCSF), CSF1 (gene 1435)
Description: BSK_hDFCGF_MCSF: BioMAP Diversity Plus: hDFCGF Assay for Macrophage colony-stimulating factor (MCSF) Biomarker Activity (AID 2283060). The conditions noted are these: primary human foreskin fibroblasts; actives raise or lower the signal. The method, then: BSK_hDFCGF is a cell-based, multiplexed-readout assay that uses foreskin fibroblast, a human skin primary cell, with measurements taken at 24 hours after chemical dosing in a 96-well plate.BSK_hDFCGF_MCSF is an assay component measured in the BSK_hDFCGF assay. It measures M-CSF antibody related to regulation of gene expression using ELISA technology.Data from the assay component BSK_hDFCGF_MCSF was analyzed into 1 assay endpoint. This assay endpoint, BSK_hDFCGF_MCSF, was analyzed with bidirectional fitting relative to DMSO as the negative control and baseline of activity. Using a type of binding reporter, gain or loss-of-signal activity can be used to understand changes in the signaling as they relate to the gene CSF1. Furthermore, this assay endpoint can be referred to as a primary readout, because this assay has produced multiple assay endpoints where this one serves a signaling function. To generalize the intended target to other relatable targets, this assay endpoint is annotated to the cytokine intended target family, where the subfamily is colony stimulating factor.
The levels of cell surface (or secreted, indicated by the prefix "s") biomarker endpoints were measured by ELISA. Overt cytotoxicity to cells in confluent adherent cultures (all systems other than the BT system) was assessed by measuring total protein levels using sulforhodamine B (SRB) staining in parallel cultures at the time of biomarker measurements, indicated as SRB endpoints. For proliferation assays for adherent cell types, individual cell types are cultured at sub-confluence and relative cell numbers quantified by SRB staining at time points optimized for each system (48 h: 3C and CASM3C systems; 72 h: BT and HDF3CGF systems; 96 h: SAg system). SRB was performed by staining cells with 0.1% SRB after fixation with 10% TCA and reading wells at 560 nm.Viability and proliferation of PBMC (T cells) was quantified by Alamar Blue reduction for the SAg and BT systems. For PBMC viability (referred to as PBMC Cytotoxicity within the assay endpoint names), cells were plated (75,000/well in a 96-well plate) and then chemical samples added for 1 h before addition of activators, SEB and TSST-1 (20 ng/mL final concentration each). Cells were incubated for 90 h. Then, Alamar Blue (20 uL/well) (Invitrogen, Cat DAL1100) was added for 6 h, and the plates were read with a fluorescence microplate reader at 546/580 nm (excitation/emission). For PBMC proliferation, cells were plated and activated as above but incubated for only 16 h prior to addition of Alamar Blue. Plates were read after 6 h.
For the compound `c1ccc2ncccc2c1`, the outcome was inactive.

Take `CC(C)CC(C)O` (stereo not given): the result was inactive.

For the compound `COS(C)(=O)=O`, the result was inactive.

Consider `C[Si](C)(C)C(F)(F)C(F)(F)C(F)(F)F`, for which the result was inactive.

`CCN(CC)C(=S)SSC(=S)N(CC)CC`: the AC50 is 1.76 µM (active).

`OC(Cn1cncn1)(Cn1cncn1)c1ccc(F)cc1F`: the outcome was inactive.

For `OC[C@H]1O[C@@](CO)(O[C@H]2O[C@H](CO)[C@@H](O)[C@H](O)[C@H]2O)[C@@H](O)[C@@H]1O`, the result was inactive.

For `CC[C@H](C)C(=O)O[C@H]1C[C@H](O)C=C2C=C[C@H](C)[C@H](CC[C@@H](O)C[C@@H](O)CC(=O)O)[C@H]21`, the outcome was inactive.

Regarding `NC(=O)NN=Cc1ccc([N+](=O)[O-])o1`, the result was inactive.

In the case of `C[C@@H](Oc1ccc(CNC(=O)c2cccnc2Oc2ccc3c(c2)OCO3)c(F)c1)C(=O)O`, the result was inactive.

With `O=C(O)c1ccc2c(c1)nc(C(=O)NC1CCN(C3CC3)CC1)n2Cc1cc(-c2ccc(Cl)s2)on1`, the result was inactive.

For `OCCC(F)(F)C(F)(F)C(F)(F)C(F)(F)F`, the outcome was inactive.

Regarding `Cc1nccn1-c1ccc(Sc2cccc(C3(C(N)=O)CCOCC3)c2)cc1`, the outcome was inactive.

On to `CC1(C)C(=O)N(Cl)C(=O)N1Cl`, for which the outcome was inactive.

`NC(=O)N(O)[C@@H]1COc2cc(OCc3ccccc3)ccc21`: the result was inactive.

Turning to `CCCc1ccccc1`, the result was inactive.

With `FC(F)(F)C(F)(F)C(F)(F)C(F)(F)C(F)(F)C(F)(F)I`, the outcome was inactive.

Consider `FC(F)=C(F)C(F)(F)C(F)(F)C(F)(F)C(F)(F)C(F)(F)C(F)(F)F`, for which the outcome was inactive.

With `CCCCOC(=O)c1ccccc1`, the result was inactive.

For `Cc1ccc(S(=O)(=O)NC(=O)NN2CCCCCC2)cc1`, the outcome was inactive.

As to `OC(CCl)CCl`, the outcome was inactive.

For `CCCCCCOC(=O)CC(CC(=O)OCCCCCC)(OC(=O)CCC)C(=O)OCCCCCC`, the outcome was inactive.

Take `c1ccc(C(O[C@@H]2CCCN(CCc3ccc4c(c3)OCO4)C2)c2ccccc2)cc1`: the concentration at half-maximal activity (AC50) was 20 µM (active).

`O=S(=O)(O)CCC(F)(F)C(F)(F)C(F)(F)C(F)(F)C(F)(F)C(F)(F)F`: the outcome was inactive and the half-maximal activity concentration (AC50) was 6.02 µM (active).

Consider `CCCCCCCC1CCC(=O)O1` (stereo not given), for which the outcome was inactive.

As for `CCCCCCCCCCCCCCO`, the AC50 was 24.9 µM (active).

Consider `OCC(CO)(CO)CO`, for which the result was inactive.

In the case of `C=CN1CCCC1=O`, the outcome was inactive.

Turning to `FC(F)(F)COC(OCC(F)(F)F)OCC(F)(F)F`, the outcome was inactive.

As for `c1ccc2cc3ccccc3cc2c1`, the outcome was inactive.

Turning to `CC(C)C(=O)Nc1ccc([N+](=O)[O-])c(C(F)(F)F)c1`, the result was inactive.

Take `C=CCc1cc(S(=O)(=O)c2ccc(O)c(CC=C)c2)ccc1O`: the half-maximal activity concentration (AC50) is 27 µM (active).

For the compound `CCCCCCCCN(C)C`, the result was inactive.

On to `FC(F)C(F)(F)COCC1CO1` (stereo not given), for which the outcome was inactive.

For `CCCCCCCC/C=C\CCCCCCCC(=O)OC[C@@H](O)[C@H]1OC[C@H](O)[C@H]1O`, the outcome was inactive.

As to `O=C(O)[C@H](O)[C@@H](O)C(=O)O`, the result was inactive.

Consider `NC(=O)N1c2ccccc2C=Cc2ccccc21`, for which the result was inactive.

In the case of `O=S1(=O)CCCO1`, the result was inactive.

In the case of `CCCCCCCCCCCCCCCCOS(=O)(=O)O`, the AC50 was 10.2 µM (active).

(Values after PubChem BioAssay (EPA / NIEHS).)
